A selection: hits, their analogues and other compounds. The true share with any hit is near 5.9%.
Gal4-VP16 FLuc = Gal4-VP16 reporter inhibition counter-screen. Potency, µM (highest dose often 53.6 µM), for inactives: at the highest dose activity, negative = inhibition, hits mostly inhibitors. Drosophila S2 Gal4-VP16 UAS-luciferase, luminescence, 20 h. 310,000 compounds, 3.5% hits. AID 2546;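 further: Gal4-VP16 expression switched on by copper sulfate through the metallothionein promoter; on the % scale 0 is the no-effect control and ±100 the full control effect; nearly all actives have a fitted effect of over 50% in size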
RORg inh = blocks mouse ROR gamma transcriptional activity; Drosophila S2 Gal4-RORgamma UAS-luciferase reporter, 20 h; Potency, µM (highest dose often 53.6 µM), for the others: at the top dose activity change, negative = inhibition, hits mostly inhibitors; 310,000 compounds, 5.4% hits; AID 2551; P51450; further: on the % scale 0 is the no-effect control and ±100 the full control effect; nearly all actives have a fitted effect of over 60% in size
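Compounds are pin-transferred onto Drosophila Schneider cells expressing a copper-inducible Gal4–ROR gamma transactivation domain fusion. After 1 hr, copper sulfate is added to 700 uM final; luciferase is read 20 hr later.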
GLP1R ag = agonists of human GLP-1 receptor | Potency, µM (titrated, usually from 45.6 µM), for inactives: at the highest dose activation, actives largely listed as activators | P43220 | HEK293 GLP-1R CRE-luciferase, luminescence, 4-6 h; cells express a hypersensitive GLP-1R form | 380,000 compounds, 0.007% hits; further: % of control where 0% means no effect
Target sequence (P43220 whole entry, looked up): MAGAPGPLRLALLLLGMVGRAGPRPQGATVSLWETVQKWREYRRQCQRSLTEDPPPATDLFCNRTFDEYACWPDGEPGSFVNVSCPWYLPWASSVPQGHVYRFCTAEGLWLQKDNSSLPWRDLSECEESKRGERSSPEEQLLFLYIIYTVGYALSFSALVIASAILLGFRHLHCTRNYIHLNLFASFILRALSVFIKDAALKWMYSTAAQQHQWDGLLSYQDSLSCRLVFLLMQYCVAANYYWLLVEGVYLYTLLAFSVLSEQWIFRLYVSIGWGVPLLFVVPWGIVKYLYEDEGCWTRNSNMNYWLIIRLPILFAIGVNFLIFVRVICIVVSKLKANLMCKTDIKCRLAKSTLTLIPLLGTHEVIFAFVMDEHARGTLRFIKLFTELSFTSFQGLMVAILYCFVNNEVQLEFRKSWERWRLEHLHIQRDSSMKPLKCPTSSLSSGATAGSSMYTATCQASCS
GLP1R cytotox = cytotoxicity in counter-screen for GLP-1R inverse agonists; HEK293 cAMP-luciferase reporter cells, luminescence, 24 h; Potency, µM (titrated, usually from 38.3 µM), inactives show at the highest dose activity change, negative = inhibition, usual class: inhibitors; 410,000 compounds, 0.13% hits; AID 624418;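 further: loss of luciferase light is scored as toxicity; on the % scale 0 is the no-effect control and ±100 the full control effect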
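Seeding density was 200 cells/uL; after overnight-length (12 h) culture, 23 nL compounds went on for 24 h at 37 °C. Readout used a luciferase detection reagent, luminescence taken after 12 min at room temperature.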
GLP-1R inv ag = acts as inverse agonist at human GLP-1 receptor; P43220; HEK293 GLP-1R CRE-luciferase, luminescence, 24 h; GLP-1R form is constitutively active; Potency, µM (series often up to 38.3 µM), inactives show top-dose activity change, negative = inhibition, hits mostly inhibitors; 410,000 compounds, 1.6% hits; further: on the % scale 0 is the no-effect control and ±100 the full control effect; nearly all actives have a fitted effect of over 55% in size
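Using stably transfected HEK293 (constitutively active GLP-1R, cAMP-luciferase reporter), compounds were incubated 24 hr and luciferase measured by luminescence.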
Starred values were filed as active, the others as inactive; u = inconclusive; x = not tested or not shown; [ ] = remark or other dose. The call rests on the fitted dose curve; in most records, active means well fitted curve in the direction sought with a large enough effect; inconclusive means small, poorly fitted or top-dose-only effect, or another doubt; inactive means no such curve, though single readings can be large; an effect the other way counts as inactive or inconclusive. Potency means the concentration at half of the fitted maximal effect.

SMILES	Gal4-VP16 FLuc	RORg inh	GLP1R ag	GLP1R cytotox	GLP-1R inv ag
Cn1c(=O)n(CCc2ccccc2)c(=O)c2c1nc1n2CCCN1CCc1ccccc1	-16%	-2%	-43%	-9%	2.2µM*
CC[C@H](NC(=O)[C@H](CCC(=O)O)NC(=O)[C@H](CCC(=O)O)NC(=O)[C@H](CC(=O)O[S+](=O)([O-])c1cccc2c(NCCN)cccc12)NC(=O)[C@H](CCC(=O)O)NC(=O)[C@H](CC(=O)O)NC(C)=O)C(=O)ON[C@@H](C)C(=O)N[C@@H](CO)C(=O)N[C@@H](CCCCNC(=O)c1ccc(N=Nc2ccc(N(C)C)cc2)cc1)C(N)=O	9%	-11%	x	x	x
CCCCOC(=O)c1ccc(NC(=O)C2(c3cccs3)CCOCC2)cc1	x	x	x	0%	u
Cc1cccc(OCCNC(=S)NC(=O)c2cncc(Br)c2)c1	6.3µM*	5µM*	-18%	-3%	11%
C[C@@H]1C(=O)O[C@H]2C[C@@]34[C@H]5C[C@@H](C(C)(C)C)[C@]36[C@H](OC(=O)[C@H]6O)O[C@]4(C(=O)O5)[C@]21O	8%	-1%	x	x	x
Cc1ccc2oc(-c3cccc(NC(=S)NC(=O)c4cccs4)c3)nc2c1	17%	-43%	-7%	2%	25%
CCCCCCCCOC(=O)C[N+](C)(C)C/C=C(/C)Cl	u	79%	-2%	-11%	-11%
Cc1ccccc1NC(=O)C(C)Sc1nnc(CN2CCCC2)n1Cc1ccccc1 (centres undefined)	x	x	1%	-20%	u
O=C(Cc1c(F)c(F)c(F)c(F)c1F)Nc1nc(-c2ccccc2)cs1	-22%	u	-2%	u	7.1µM*
O=C(Nc1nc2ccccc2[nH]1)c1ccc(F)c(S(=O)(=O)N2CCOCC2)c1	u	14µM*	-13%	-20%	24%
Cc1cccc(Nc2nnc(SCC3CCCCO3)s2)c1 (centres undefined)	-11%	10µM*	13%	-29%	u
O=C(CNC(=O)c1ccccc1Cl)N/N=C/c1ccc([N+](=O)[O-])s1	u	18µM*	3%	u	-24%
COc1cccc(NC(=O)N2CCN(c3nc(-c4cccc(OC)c4)cs3)CC2)c1	-9%	-1%	-5%	-22%	13µM*
Fc1ccccc1-c1n[nH]c(=S)n1C1CC1	u	10µM*	x	x	x
CC(/C=C/c1ccccc1F)=N\NC(=O)c1ccc(Cl)cc1	-11%	12%	6%	8%	u
Cc1ccc(Cl)cc1N1CCN(C(=O)c2cnn(C)c2C2CCN(C(=O)OC(C)(C)C)CC2)CC1	x	x	x	-20%	10µM*
COc1ccc(CCNC(=O)c2oc3ccc(OC)cc3c2C)cc1	-16%	11µM*	5%	19%	u
CC1=CC23C(=O)C(C=C(CO)[C@@H](O)[C@]2(O)[C@H]1O)[C@H]1[C@@H](C[C@H]3C)C1(C)C (some centres undefined)	-4%	5%	x	x	x
COc1ccc(C2CC(c3ccc(F)cc3)=NN2c2ccccc2)cc1OC (centres undefined)	29%	u	7%	9%	10µM*
C/C(C/C(C)=C1/SC(=S)NC1=O)=C1\SC(=S)NC1=O	6%	-14%	-1%	-4%	1%
CCCc1ccc(C(=O)NC(=O)c2ccccc2O)cc1	1.6µM*	2.8µM*	-1%	-13%	u
Cc1c(C(=O)N2c3ccccc3Sc3ccccc32)cccc1[N+](=O)[O-]	-13%	-1%	2%	u	1.8µM*
COC(=O)c1cc(NC(=S)NCc2ccc(Cl)cc2)cc(C(=O)OC)c1	u	u	-4%	u	u
O=C(c1ccco1)N1N=C2CCCCCC2C1(O)C(F)(F)F (centres undefined)	1µM*	0.63µM*	25%	-6%	-18%
COc1cccc(Cn2c(=O)c(C)nc3cnc(OCc4ccccc4)nc32)c1	-7%	-7%	x	x	x
CC1(C)CC(=O)c2sc(NC(=O)CCS(=O)(=O)c3ccccc3)nc2C1	5.6µM*	u	12%	13%	-29%
CCCCCn1cc2c(c1-c1ccc(Cl)cc1)c(=O)n(C)c(=O)n2C	x	x	x	5%	-1%
Cc1ccn2c(NC3CCCC3)c(-c3ccccn3)nc2c1	-17%[10 µM]	3.5µM*	16%	u	u
Cc1ccc(Cl)cc1N1CCN(Cc2nc3ccsc3c(=O)[nH]2)CC1	u	11µM*	-13%	1%	u
